Inconclusive results are not listed. Calls of active or inactive are those of the source. The call rests on the fitted dose curve; in most records, active means well fitted curve in the direction sought with a large enough effect; inconclusive means small, poorly fitted or top-dose-only effect, or another doubt; inactive means no such curve, though single readings can be large; an effect the other way counts as inactive or inconclusive.
What was measured:
CRL-7250 = normal cell line; experiment: Cytotoxic Profiling of Annotated Libraries Using Quantitative High-Throughput Screening (AID 1296008); details: Five cell lines viability, CellTiter-Glo ATP luminescence, 48-72 h; max response: hits give low values; further: nearly all actives have a fitted effect of over 60% in size; on max response: on the % scale 0 is the no-effect control and ±100 the full control effect
Procedure, shortened: (§1)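 Cells exposed to compounds for 48 or 72 hr at 37 degrees Celsius. Viability read as ATP-coupled luminescence with CellTiter-Glo after 10 min at room temperature.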

HEK293 = experiment: as above; details: Five cell lines viability, CellTiter-Glo ATP luminescence, 48-72 h; max response: hits give low values
Procedure, shortened: as §1

HaCat [1] = experiment: as above; details: Five cell lines viability, CellTiter-Glo ATP luminescence, 48-72 h; max response: hits give low values
Procedure, shortened: as §1

KB-3-1 = experiment: as above; details: Five cell lines viability, CellTiter-Glo ATP luminescence, 48-72 h; max response: hits give low values
Procedure, shortened: as §1

NIH3T3 [2] = experiment: as above; details: Five cell lines viability, CellTiter-Glo ATP luminescence, 48-72 h; max response: hits give low values
Procedure, shortened: as §1

HACAT [3] = experiment: qHTS assay to identify novel small-molecules to repurpose for Merkel cell carcinoma treatment (AID 1296009); details: MCC and control cell lines, CellTiter-Glo viability, 72 h; at 44.8 µM (top of the series) unless noted; further: nearly all actives have a fitted effect of over 60% in size
Procedure, shortened: (§2)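 Dose-response viability screen; 72 hr exposure at 37 degree celsius; CellTiter-Glo added, 10 min room temperature, luminescence read; RLUs scaled between no-cell and DMSO wells.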

HEK293T = experiment: as above; details: MCC and control cell lines, CellTiter-Glo viability, 72 h; series mostly up to 44.8 µM
Procedure, shortened: as §2

NIH3T3 [4] = experiment: as above; details: MCC and control cell lines, CellTiter-Glo viability, 72 h; at 44.8 µM (top of the series) unless noted
Procedure, shortened: as §2

C33A = experiment: Primary qHTS to identify gynecologic anti-cancer compounds using libraries of approved drugs and bioactive compounds (AID 1345084); details: Gynecologic cancer cell panel viability, ATPlite luminescence, 48 h; series mostly up to 57.5 µM; further: on the % scale 0 is the no-effect control and ±100 the full control effect; nearly all actives have a fitted effect of over 55% in size
Procedure, shortened: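 Cell viability after 48 h drug treatment, ATPlite luminescence readout; five doses.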

CCOC(=O)c1ccc(N(C)c2csc(-c3ccccc3)n2)cc1
inactive: max response (CRL-7250) 4.84% | outcome (HEK293) | outcome (HaCat [1]) | max response (KB-3-1) 0.515% | outcome (NIH3T3 [2]) | outcome (HACAT [3]) | Potency (HEK293T) | outcome (NIH3T3 [4]) | Potency (C33A)

CC1[C@@H](O)[C@@H](O)C2[C@]3(C)C(C[C@H]4OC(=O)[C@H](O)[C@]1(O)[C@@]24C)C(C)(O)C[C@H](O)[C@H]3O (some centres undefined)
inactive: outcome (CRL-7250) | outcome (HEK293) | outcome (HaCat [1]) | max response (KB-3-1) 4.32% | outcome (NIH3T3 [2]) | outcome (HACAT [3]) inactive [at 17.4 µM] | Potency (HEK293T) | outcome (NIH3T3 [4]) inactive [at 17.4 µM] | Potency (C33A)

CCC(C)(O)C(O)C(=O)OCc1ccc(O[C@@H]2O[C@H](CO)[C@@H](O)[C@H](O)[C@H]2O)c(OC)c1 (some centres undefined)
inactive: max response (CRL-7250) 0.769% | outcome (HEK293) | outcome (HaCat [1]) | max response (KB-3-1) 4.31% | outcome (NIH3T3 [2]) | outcome (HACAT [3]) inactive [at 17.4 µM] | Potency (HEK293T) | outcome (NIH3T3 [4]) inactive [at 17.4 µM] | Potency (C33A)

O=C(O[C@H]1[C@@H]2C=CO[C@@H](O[C@@H]3O[C@H](CO)[C@@H](O)[C@H](O)[C@H]3O)[C@@H]2[C@@]2(CO)O[C@@H]12)c1ccc(O)c(O)c1
inactive: outcome (CRL-7250) | outcome (HEK293) | outcome (HaCat [1]) | max response (KB-3-1) 4.32% | outcome (NIH3T3 [2]) | outcome (HACAT [3]) inactive [at 17.4 µM] | Potency (HEK293T) | outcome (NIH3T3 [4]) inactive [at 17.4 µM] | Potency (C33A)

C[C@@H]1CC[C@]2(C(=O)O[C@@H]3O[C@H](CO)[C@@H](O)[C@H](O)[C@H]3O)CC[C@]3(C)C(=CCC4[C@@]5(C)C[C@@H](O)[C@H](O)C(C)(C)C5CC[C@]43C)C2[C@]1(C)O (some centres undefined)
inactive: outcome (CRL-7250) | outcome (HEK293) | outcome (HaCat [1]) | max response (KB-3-1) 0.448% | outcome (NIH3T3 [2]) | outcome (HACAT [3]) inactive [at 17.4 µM] | Potency (HEK293T) | outcome (NIH3T3 [4]) inactive [at 17.4 µM] | Potency (C33A)

COc1ccccc1[C@@H]1C2=C(CC(C)(C)CC2=O)Nc2n[nH]c(C(F)(F)F)c21
inactive: max response (CRL-7250) 3.92% | outcome (HEK293) | outcome (HaCat [1]) | outcome (KB-3-1) | outcome (NIH3T3 [2]) | outcome (HACAT [3]) | Potency (HEK293T) | outcome (NIH3T3 [4]) | Potency (C33A)

CC(=O)NCCCCn1c2c(c3ccccc31)C(=O)NCC2
inactive: max response (CRL-7250) 4.55% | outcome (HEK293) | outcome (HaCat [1]) | outcome (KB-3-1) | outcome (NIH3T3 [2]) | outcome (HACAT [3]) | Potency (HEK293T) | outcome (NIH3T3 [4]) | Potency (C33A)

COc1cc2c(cc1OC)CN(C(=O)[C@@H](NCc1ccncc1)C(C)(C)C)CC2
inactive: outcome (CRL-7250) | outcome (HEK293) | outcome (HaCat [1]) | max response (KB-3-1) 5.18% | outcome (NIH3T3 [2]) | outcome (HACAT [3]) | Potency (HEK293T) | outcome (NIH3T3 [4]) | Potency (C33A)

CCC[C@@H]1C[C@@H](C(=O)N[C@@H]([C@H]2O[C@H](SC)[C@H](O)[C@@H](O)[C@@H]2O)[C@@H](C)O)N(C)C1
inactive: outcome (CRL-7250) | outcome (HEK293) | outcome (HaCat [1]) | outcome (KB-3-1) | outcome (NIH3T3 [2]) | outcome (HACAT [3]) | Potency (HEK293T) | outcome (NIH3T3 [4]) | Potency (C33A)

CC(=O)OC(CSC1CCC(=O)OC(C)CCC(=O)C1)C(=O)O (centres undefined)
inactive: max response (CRL-7250) -6.05% | outcome (HEK293) | outcome (HaCat [1]) | outcome (KB-3-1) | outcome (NIH3T3 [2]) | outcome (HACAT [3]) | Potency (HEK293T) | outcome (NIH3T3 [4]) | Potency (C33A)

C=C[C@H]1[C@H](O[C@@H]2O[C@H](CO)[C@@H](O)[C@H](O)[C@H]2O)OC=C2C(=O)OCC[C@]21O
inactive: max response (CRL-7250) 0.194% | outcome (HEK293) | outcome (HaCat [1]) | max response (KB-3-1) 0.223% | outcome (NIH3T3 [2]) | outcome (HACAT [3]) | Potency (HEK293T) | outcome (NIH3T3 [4]) | Potency (C33A)

O=C1Nc2ccc(O)cc2O[C@H]1O[C@@H]1O[C@H](CO)[C@@H](O)[C@H](O)[C@H]1O
inactive: max response (CRL-7250) -3.66% | outcome (HEK293) | outcome (HaCat [1]) | outcome (KB-3-1) | outcome (NIH3T3 [2]) | outcome (HACAT [3]) | Potency (HEK293T) | outcome (NIH3T3 [4]) | Potency (C33A)

O=C(/C=C/c1ccc(O)cc1)OC[C@H]1O[C@@H](OC(=O)/C=C/c2ccccc2)[C@H](O)[C@@H](O)[C@@H]1O
inactive: outcome (CRL-7250) | outcome (HEK293) | outcome (HaCat [1]) | max response (KB-3-1) -1.64% | outcome (NIH3T3 [2]) | outcome (HACAT [3]) inactive [at 17.4 µM] | Potency (HEK293T) | outcome (NIH3T3 [4]) inactive [at 17.4 µM] | Potency (C33A)

C=CC(C)(C)O[C@@H]1O[C@H](CO[C@@H]2OC[C@](O)(CO)[C@H]2O)[C@@H](O)[C@H](O)[C@H]1O
inactive: max response (CRL-7250) -2.3% | outcome (HEK293) | outcome (HaCat [1]) | outcome (KB-3-1) | outcome (NIH3T3 [2]) | outcome (HACAT [3]) | Potency (HEK293T) | outcome (NIH3T3 [4]) | Potency (C33A)

COc1ccc2cc(OCC3(C(=O)O)CN(C(=O)c4ccc(F)cc4)C3)ccc2c1
inactive: outcome (CRL-7250) | outcome (HEK293) | outcome (HaCat [1]) | max response (KB-3-1) 1.45% | outcome (NIH3T3 [2]) | outcome (HACAT [3]) | Potency (HEK293T) | outcome (NIH3T3 [4]) | Potency (C33A)

CC/C=C\C[C@H]1C(=O)C=C[C@@H]1CCCCCCCC(=O)O
inactive: max response (CRL-7250) 4.76% | outcome (HEK293) | outcome (HaCat [1]) | max response (KB-3-1) -3.68% | outcome (NIH3T3 [2]) | outcome (HACAT [3]) | Potency (HEK293T) | outcome (NIH3T3 [4]) | Potency (C33A)

Reference: PubChem BioAssay (NCATS)
